Measured values from PubChem BioAssay.

Tests used:
[1] = test system: Human papillomavirus type 1a protein E7 (residues 44-93); assay: HPV1a E7 fragment binders on microarrays, primary screen, biochemical, small-molecule microarray, residues 44-93, 635 nm fluorescence (AID 1108); details: small-molecule microarray binding, fluorescence 635 nm; higher = more signal;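 note: E7 fragment applied at 1 µg/mL in TBST for 1 h at 4 C; score combines spot fluorescence with its signal to noise ratio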
[2] = modulators of HCV replicon luciferase signal, primary screen, HCV replication inhibitor project, Huh7 cells, luciferase reporter (AID 1109); details: 48 h, higher = more signal;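 note: huh7 hepatoma cells harbouring a luciferase neomycin HCV replicon reporter; luciferase luminescence as measure of HCV replicon replication; test concentration not given here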
[3] = molecular target: Left-right determination factor 2 (Homo sapiens) (UniProt O00292); assay: LEFTY2 binders on small-molecule microarrays, primary screen, biochemical, small-molecule microarray, 635 nm fluorescence scan (AID 1110); details: LEFTY2 binding, higher = more signal
[4] = molecular target: Calmodulin-1 (Homo sapiens) (UniProt P0DP23); assay: CALM1 binders on microarrays, EGTA buffer, profiling panel, biochemical, small-molecule microarray, Cy5-labelled CALM1 (AID 1111); details: Cy5-CALM1 binding fluorescence, higher = more signal;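 note: labelled calmodulin applied in Tris saline Tween buffer holding calcium plus EGTA and DTT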
[5] = molecular target: Calmodulin-1 (Homo sapiens) (UniProt P0DP23); assay: calcium-bound CALM1 binders on microarrays, profiling panel, artefact control for SMM control-protein annotation, biochemical, small-molecule microarray, Cy5-labelled CALM1, plus calcium (AID 1112); details: Cy5-CALM1 binding fluorescence, higher = more signal;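 note: score merges spot fluorescence with signal to noise from triplicate slides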
[6] = small-molecule microarray binders of probe aWnt5a, primary screen, biochemical, biotinylated probe, 635/667 nm fluorescence (AID 1113); details: higher = more signal;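 note: score merges 667 nm fluorescence intensity with signal-to-noise per printed feature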
[7] = small-molecule microarray binders of probe aShh, primary screen, biochemical, biotinylated probe, 635/667 nm fluorescence (AID 1114); details: higher = more signal;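 note: probe is biotin-labelled aShh protein from a stem cell growth factor screen; measures binding of labelled protein to compounds printed on the slide; score merges feature fluorescence at 667 nm with signal-to-noise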
[8] = small-molecule microarray binders of probe aNog, primary screen, biochemical, biotinylated probe, 635/667 nm fluorescence (AID 1115); details: higher = more signal;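 note: probe is biotinylated aNog protein used at 0.15 µg/mL for 1 h at 4 C; z-score combines 667 nm fluorescence of each spot with its signal to noise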
[9] = molecular target: Torsin-1A-interacting protein 1 (Homo sapiens) (UniProt Q5JTV8); assay: LAP1 binders from COS7 cell lysate, primary screen, small-molecule microarray, 635/667 nm fluorescence (AID 1116); details: COS7-hLAP1 lysate binding, 635 nm fluorescence, higher = more signal
[10] = molecular target: Alpha-bungarotoxin (Bungarus multicinctus) (UniProt P60615); assay: alpha-bungarotoxin binders on microarray, profiling panel, artefact control for SMM control protein annotation, biochemical, small-molecule microarray, Alexa647 label, 635/667 nm fluorescence (AID 1117); details: alpha-BTX-A647 binding fluorescence, higher = more signal
Sequence of Alpha-bungarotoxin (Bungarus multicinctus) (P60615 whole entry, looked up): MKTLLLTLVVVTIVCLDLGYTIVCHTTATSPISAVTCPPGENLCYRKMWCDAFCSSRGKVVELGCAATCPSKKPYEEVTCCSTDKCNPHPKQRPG

Sequence of Torsin-1A-interacting protein 1 (Homo sapiens) (Q5JTV8 whole entry, looked up): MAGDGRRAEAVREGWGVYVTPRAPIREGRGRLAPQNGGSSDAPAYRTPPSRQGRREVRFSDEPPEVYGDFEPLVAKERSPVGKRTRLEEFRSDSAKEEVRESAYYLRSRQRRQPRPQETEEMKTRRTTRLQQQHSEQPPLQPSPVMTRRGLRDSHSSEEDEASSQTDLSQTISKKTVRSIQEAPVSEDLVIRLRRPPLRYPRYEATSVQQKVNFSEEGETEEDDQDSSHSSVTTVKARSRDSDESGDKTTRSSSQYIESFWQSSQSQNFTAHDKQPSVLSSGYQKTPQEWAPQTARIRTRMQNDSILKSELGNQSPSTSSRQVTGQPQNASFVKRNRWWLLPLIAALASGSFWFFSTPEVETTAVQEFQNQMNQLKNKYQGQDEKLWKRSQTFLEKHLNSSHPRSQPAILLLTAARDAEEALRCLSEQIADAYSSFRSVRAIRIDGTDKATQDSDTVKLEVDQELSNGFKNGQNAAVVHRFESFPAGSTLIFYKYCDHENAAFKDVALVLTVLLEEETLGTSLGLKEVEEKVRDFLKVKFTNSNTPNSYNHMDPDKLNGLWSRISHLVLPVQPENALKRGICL
Sequence of Left-right determination factor 2 (Homo sapiens) (O00292 whole entry, looked up): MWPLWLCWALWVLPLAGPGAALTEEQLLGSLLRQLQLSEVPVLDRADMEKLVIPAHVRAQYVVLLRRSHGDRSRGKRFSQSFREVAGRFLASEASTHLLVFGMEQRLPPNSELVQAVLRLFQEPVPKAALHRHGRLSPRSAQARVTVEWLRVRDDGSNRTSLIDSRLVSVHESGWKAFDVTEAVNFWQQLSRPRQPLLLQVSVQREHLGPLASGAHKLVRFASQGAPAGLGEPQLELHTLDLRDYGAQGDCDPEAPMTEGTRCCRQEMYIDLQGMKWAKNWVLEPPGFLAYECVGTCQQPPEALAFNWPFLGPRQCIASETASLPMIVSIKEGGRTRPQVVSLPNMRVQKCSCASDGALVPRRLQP

| SMILES | composite z-score [1] | z-score [2] | composite z-score [3] | composite z-score [4] | composite z-score [5] | composite z-score [6] | composite z-score [7] | composite z-score [8] | composite z-score [9] | composite z-score [10] |
| --- | --- | --- | --- | --- | --- | --- | --- | --- | --- | --- |
| CCOC(=O)C1=CC[C@@H](c2ccccc2)N(S(=O)(=O)c2ccc(C)cc2)[C@H]1c1ccccc1C | 1.18 | -1.6 | 0.104 | 0.232 | 0.296 | -0.0512 | 0.294 | -0.0496 | 0.336 | -0.0244 |
| O=C1NC(=O)C2C1C=CC(C(O)c1cc(C(F)(F)F)cc(C(F)(F)F)c1)N2Nc1ccccn1 (stereo not given) | -0.2 | -0.345 | 0.274 | -0.0336 | -0.531 | -0.0165 | -0.214 | 0.566 | 1.88 | 0.143 |
| CCOC(=O)C[C@H]1[C@H](OC(=O)c2ccc(C(=O)c3ccccc3)cc2)[C@@H](NC(=O)CC(C)C)c2cc(OCCCO)ccc2N1C(=O)c1ccc2ccccc2n1 | 1.15 | -1.22 | 0.592 | 0.711 | -0.297 | -0.0704 | -0.0793 | -0.318 | 0.547 | 0.719 |
| C[N+](C)(C)CCCCNC(=O)[C@H]1C[C@H]2C(=O)N3CCC[C@H]3C(=O)N2[C@H]1c1cccc(OCCO)c1 | -1.09 | -0.884 | 0.766 | -0.858 | 1.03 | -0.0721 | 0.0141 | 0.0043 | 0.854 | -0.912 |
| CCOC(=O)C1=C[C@@H](C(C)(C)C)N(S(=O)(=O)c2ccc(C)cc2)[C@H]1c1ccc(F)cc1 | 1.41 | -1.59 | 0.653 | 1.49 | 0.083 | 0.0668 | -0.1 | 0.509 | 0.992 | 1.15 |
| Cc1ccc(N2C(=O)c3ccccc3[C@@H](C(=O)NC3CC3)[C@@H]2c2ccc(CO)cc2)nc1 | -1.51 | -0.312 | -3.3 | -1.35 | -1.25 | -0.268 | -0.0866 | -0.126 | -0.13 | -1.36 |
| COc1ccc(CCNC(=O)[C@@]2(C)c3ccccc3C(=O)N(C(C)C)[C@H]2c2ccc(CO)cc2)cc1 | 0.0331 | -1.3 | 0.364 | -0.118 | -0.229 | -0.131 | -0.0886 | -0.282 | 0.33 | 0.672 |
| C=C[C@H](OC)[C@@H](OC(=O)Nc1ccc(OC)cc1)c1ccc(O)c(F)c1 | 0.625 | -0.276 | -0.644 | -1.25 | -1.39 | -0.28 | 0.0952 | -0.478 | 1.14 | -1.56 |
| C=C(C)[C@@H]1CC=C(C(O)C2C=CC3C(=O)N(C)C(=O)C3N2Nc2ccccc2)CC1 (stereo not given in full) | 1.35 | -0.626 | 0.658 | -0.27 | -0.74 | 0.0004 | -0.142 | -0.144 | 0.296 | 0.429 |
| O=C1C2C=CC(C(O)Cc3ccccc3)N(n3cnnc3)C2C(=O)N1Cc1ccccc1 (stereo not given) | 0.625 | -0.53 | -0.262 | 0.841 | 0.471 | 0.127 | -0.007 | 0.908 | 0.955 | 0.165 |
| C=C(COC)/C(=C/C[C@H](OC(C)=O)c1ccc(CO)o1)c1cc(C(=O)OC)ccc1OC | 0.487 | -0.246 | -0.151 | -0.0624 | 0.204 | -0.0107 | -0.105 | -0.0489 | 0.0742 | -0.136 |
| COC(=O)[C@@]1(CCS(=O)(=O)c2ccccc2)N=C(c2ccc(OCCCO)cc2)O[C@H]1c1ccccc1CN=[N+]=[N-] | 0.797 | -2.38 | -0.343 | 1.72 | 0.373 | -0.0539 | 0.0469 | 0.647 | 1.13 | 0.829 |
| COC(=O)[C@@]1(Cc2ccc(OC)cc2)[C@H]2c3cc(C(=O)N(C)C)n(C)c3C[C@H]2CN1C(=O)c1ccccc1 | 1.45 | -2.62 | -0.239 | 2.01 | 0.749 | 0.0337 | 0.527 | 2.11 | 1.15 | 0.696 |
| O=C1C[C@]2(c3ccc([N+](=O)[O-])cc3)C(=O)N(CC(F)(F)F)c3cc(CO)ccc3[C@H]2N1C1CCCCC1 | -0.83 | 0.909 | -1.34 | -0.74 | -0.624 | -0.103 | -0.221 | -0.495 | -0.555 | -0.605 |
| CC(C)c1ccc(NN2C(C(O)c3ccc(B(O)O)cc3)C=CC3C(=O)N(c4ccccc4)C(=O)C32)cc1 (stereo not given) | 1.25 | 4.39 | -0.355 | 2.02 | 1.08 | 0.0324 | -0.0362 | 2.19 | 2.08 | 1.27 |
| COCCOC(=O)N1C(=O)[C@@]2(c3cc(C#Cc4ccc(OC)cc4)ccc31)[C@H](c1ccc(O)cc1)N1[C@H](c3ccccc3)[C@H](c3ccccc3)OC(=O)[C@H]1[C@@H]2C(=O)N1CCc2cc(OC)c(OC)cc2C1 | 1.32 | -0.296 | 0.471 | 1.74 | 0.141 | 0.0017 | -0.301 | 0.27 | 0.796 | 0.317 |

| SMILES | composite z-score [1] | z-score [2] | composite z-score [3] | composite z-score [4] | composite z-score [5] | composite z-score [6] | composite z-score [7] | composite z-score [8] | composite z-score [9] | composite z-score [10] |
| --- | --- | --- | --- | --- | --- | --- | --- | --- | --- | --- |
| CC(C)=CCCC(C)=CC(O)C1C=CC2C(=O)N(C)C(=O)C2N1Nc1ccccc1 (stereo not given) | 1.45 | -2.28 | 0.457 | 1.99 | 0.73 | 0.0597 | -0.0362 | 1.3 | 0.524 | 2.04 |
| COCC(=C=CC[C@@H](O)c1cccc(OCCO)c1)C[C@@H](O)c1ccccn1 | -0.768 | 0.0065 | 0.493 | -0.301 | -0.0023 | -0.0459 | -0.221 | -0.388 | 1.15 | 0.216 |
| O=C1C[C@@](C(=O)NCCN2CCOCC2)(c2ccc([N+](=O)[O-])cc2)[C@@H](c2ccc(CO)cc2)N1CC12CC3CC(CC(C3)C1)C2 | 1.47 | -3.14 | 0.745 | 1.06 | -0.0933 | -0.0445 | -0.16 | -0.377 | 0.651 | 1.7 |
| C=CCNC(=O)[C@H]1[C@@H]2C(=O)O[C@@H](c3ccccc3)[C@@H](c3ccccc3)N2[C@@H](c2ccccc2OCCO)[C@]12C(=O)Nc1ccc(C#CCC(C(=O)OC)C(=O)OC)cc12 | 1.46 | -2.33 | 1.07 | 2.02 | 1.24 | 0.0914 | 0.224 | 0.46 | 1.37 | 2.13 |
| CN(C)CCCC[C@@H]1NC(=O)[C@H]2C[C@@H](C(=O)NCCCCCCN)[C@@H](c3ccc(O)cc3)N2C1=O | 1.23 | 0.251 | 1.48 | 1.67 | 0.921 | 0.257 | 0.109 | 1.59 | 1.74 | 2.75 |
| CCOC(=O)C[C@H]1[C@H](OC(=O)c2cc3ccccc3oc2=O)[C@@H](NC(=O)c2ccccc2)c2cc(OCCCO)ccc2N1C(=O)c1ccc2ccccc2n1 | 0.55 | -0.765 | 0.782 | 0.183 | -0.505 | -0.0758 | -0.237 | -0.242 | 0.79 | 0.137 |
| C=CCN1C(=O)[C@]2(O[C@H](CCn3cc([C@H](O)c4ccccc4)nn3)[C@@H]([Si](C)(C)c3ccc(OC)cc3)[C@@H]2C)c2cc(N3CCC3=O)ccc21 | 1.34 | -3.08 | 0.152 | 0.439 | -0.022 | -0.0685 | 0.0253 | 0.328 | 0.549 | 1.07 |
| CC(C)C(CO)N1C(=O)[C@@H]2C3C(=O)OCCC/C=C\[C@H]3OC23C=CCN(CCN2CCOCC2)C(=O)[C@@H]13 (stereo not given in full) | -0.729 | 0.0618 | 0.0228 | -0.799 | -0.386 | -0.0529 | -0.209 | -0.238 | 1.38 | -1.6 |
| C=CCOC(=O)[C@@H]1[C@H]2C(=O)O[C@H](c3ccccc3)[C@H](c3ccccc3)N2[C@H](c2ccc(OCCOC(=O)[C@@H]3C[C@@H]4C(=O)NCC(=O)N4[C@@H]3c3ccc(O)cc3)cc2)[C@@]12C(=O)Nc1ccc(I)cc12 | 0.403 | -1.29 | 0.902 | 1.2 | 0.499 | -0.101 | 0.0796 | -0.175 | 1.4 | 0.872 |
| [N-]=[N+]=Nc1ccccc1[C@@H]1OC(c2ccc(OCCCO)cc2)=N[C@]1(CCS(=O)(=O)c1ccccc1)C(N)=O | 1.38 | 0.272 | -0.109 | 0.925 | 0.629 | 0.29 | 0.57 | 1.51 | 1.81 | 0.992 |
| CC[C@@H]1C=C(C(=O)O)[C@H](c2ccc(Br)cc2)N1S(=O)(=O)c1ccc(C)cc1 | 0.618 | -0.832 | -0.124 | 1.17 | 0.244 | -0.154 | -0.0769 | 0.581 | 0.532 | 0.535 |
| C=C(CCCC)C(=O)CC[C@@H](OC(=O)c1ccccc1-c1ccccc1C(=O)O)c1ccc(OCCO)cc1 | -0.65 | -2.71 | 0.744 | -0.487 | -0.559 | -0.096 | 0.0278 | 0.094 | 0.881 | 1.05 |
| CCCC#C[Si](O[C@H](CC)c1cn(Cc2cccc(Cl)c2)nn1)(C(C)C)C(C)C | 1.3 | -0.113 | 0.431 | 0.0375 | 0.169 | -0.0944 | -0.153 | -0.307 | 0.545 | -0.2 |
| CN(C)C(=O)[C@]1(Cc2ccccc2N=[N+]=[N-])N=C(c2ccc(OCCCO)cc2)O[C@@H]1c1ccccc1N=[N+]=[N-] | 1.38 | -2.69 | 0.116 | 1.7 | 0.497 | -0.0179 | 0.0796 | 1.39 | 2.54 | 1.22 |
| C=C(COC)/C(=C/C[C@@H](OC(C)=O)c1ccc(OCCO)cc1)c1cnc2ccccc2c1 | 0.487 | -1.19 | 0.989 | 0.263 | -0.731 | -0.0761 | 0.0557 | -0.1 | 0.174 | 1.63 |
| N#Cc1ccc(NN2C(C(O)C(c3ccccc3)c3ccccc3)C=CC3C(=O)N(c4ccccc4)C(=O)C32)cc1 (stereo not given) | 1.46 | -0.734 | 0.0908 | 1.87 | 0.609 | 0.0768 | 0.392 | 1.72 | 0.307 | 1.91 |
